Data as given in PubChem BioAssay AID488975 (Johns Hopkins Ion Channel Center, 2010).
Screen size: about 310,000 compounds; about 2,600 (0.84%) were called active.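 The calls were made as follows: active = B-score over 3 SD under the library average, and starting fluorescence ratio not unusually high; inactive = the rest.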 The full list was thinned out, with actives kept by preference.

What follows are compounds tested against High affinity choline transporter 1 (Homo sapiens) (UniProt Q9GZV3) (assay: inhibitors of human choline transporter CHT (AID 488975;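 as to B-score: choline stimulus applied at its EC90 after an EC20 pre-addition; B-score computed on integrated fluorescence ratio after choline addition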)). Conditions: CHT-expressing cells, membrane potential dye, choline response, at 10 µM; active compounds read low.
Sequence of High affinity choline transporter 1 (Homo sapiens) (Q9GZV3 whole entry, looked up): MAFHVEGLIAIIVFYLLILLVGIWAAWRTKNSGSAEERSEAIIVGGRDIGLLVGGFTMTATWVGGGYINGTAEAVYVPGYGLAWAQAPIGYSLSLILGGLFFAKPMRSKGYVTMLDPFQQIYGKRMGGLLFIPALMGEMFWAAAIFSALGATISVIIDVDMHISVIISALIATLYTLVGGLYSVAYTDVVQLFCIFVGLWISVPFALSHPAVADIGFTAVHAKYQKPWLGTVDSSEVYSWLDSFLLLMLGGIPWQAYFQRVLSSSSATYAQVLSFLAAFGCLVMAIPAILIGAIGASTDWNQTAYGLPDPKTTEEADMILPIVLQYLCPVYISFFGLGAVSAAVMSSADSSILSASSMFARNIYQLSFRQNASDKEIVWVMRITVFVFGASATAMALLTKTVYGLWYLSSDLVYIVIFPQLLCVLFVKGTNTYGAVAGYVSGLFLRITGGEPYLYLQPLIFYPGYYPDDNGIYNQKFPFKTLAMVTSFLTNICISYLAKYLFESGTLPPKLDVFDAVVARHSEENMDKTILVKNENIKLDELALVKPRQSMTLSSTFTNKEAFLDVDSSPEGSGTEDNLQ
In the case of `O=C(O)Cc1ccc(NCc2ccccc2Cl)cc1`, the B-score is reported as “inactive”.
For `Cc1oc2c(F)c(F)c(F)c(F)c2c1S(=O)(=O)Nc1cccc(C(F)(F)F)c1`, the B-score was -5.14 (active).
`Cc1cc(/C=C2/C(=N)N3C(=NC2=O)SN=C3S(C)(=O)=O)c(C)n1-c1ccccc1` was tested, and the B-score was “inactive”.
For `CC(=O)NCC(O)c1ccc([N+](=O)[O-])cc1` (configuration not stated), the B-score was “inactive”.
For `CCC1CCCCN1CCCNC(=O)C1CCC(Cn2c(=O)[nH]c3ccccc3c2=O)CC1` (configuration not stated), the B-score was “inactive”.
In the case of `COc1ccc(S(=O)(=O)N2CCN(C(=O)NC3CCCCC3)CC2)cc1`, the B-score is reported as -6.98 (active).
In the case of `CCOC(=O)c1ccc(NC(=O)c2cccnc2)cc1`, the B-score is reported as “inactive”.
`O=C(Nc1ccccc1N1CCCC1)c1ccc(F)c(S(=O)(=O)N2CCOCC2)c1` was tested, and the B-score was “inactive”.
`COCCNc1nc(-n2nc(C)cc2C)nc2sc3c(c12)CCCC3` was tested, and the B-score was -4.98 (active).
In the case of `O=C(NCCN1CCOCC1)c1ccc(/C=C2\Sc3ccccc3N(Cc3ccc(F)cc3)C2=O)cc1`, the B-score is reported as “inactive”.
For `Cc1ccccc1-n1c(C)cc(/C=C2\NC(=O)NC2=O)c1C`, the B-score was -8.08 (active).
In the case of `Cc1cc(C)n(-c2ccc(Cl)c(C(=O)O)n2)n1`, the B-score is reported as “inactive”.
`CCOC(=O)C(Cc1ccccc1)NC(=O)CCC(=O)c1ccc(OC)cc1` (configuration not stated) was tested, and the B-score was “inactive”.
`Cc1cccc(Nc2nc(NCCO)nc(N3CCCC3)n2)c1` was tested, and the B-score was “inactive”.
`COc1ccccc1C(=O)NC(CCSC)C(=O)N1CCN(C/C=C/c2ccccc2)CC1` (configuration not stated) was tested, and the B-score was “inactive”.
In the case of `CCc1ccc2c(c1)C1(NN=C(c3ccccc3)S1)C(=O)N2` (configuration not stated), the B-score is reported as -6.53 (active).
With `COc1ccc(NS(=O)(=O)c2ccc(C)c(C(=O)N(C)Cc3ccc(OC)cc3OC)c2)cc1` the B-score was “inactive”.
`COc1ccc(N2C(=O)C(CC(=O)Nc3ccc(F)cc3)N(CCc3cccs3)C2=O)cc1` (configuration not stated) was tested, and the B-score was “inactive”.
With `C/C(=N\NC(=O)c1cccnc1)c1ccc(-c2ccccc2)cc1` the B-score was “inactive”.
In the case of `OC(CNCc1ccc2c(c1)OCO2)COc1ccccc1` (configuration not stated), the B-score is reported as “inactive”.
For `COc1ccc(NC(=O)CN(C)C(=O)c2cc(-c3ccc(C)o3)nc3ccccc23)cc1`, the B-score was “inactive”.
In the case of `COCCNC(=O)c1ccc(-n2c(SCc3cccnc3)nc3ccccc3c2=O)cc1`, the B-score is reported as “inactive”.
`CN(CC(=O)Nc1cccc(F)c1)C(=O)C1=COCCO1` was tested, and the B-score was “inactive”.
For `C/C(=N\Nc1ncc(Cl)cc1Cl)c1cccs1`, the B-score was “inactive”.
For `CCN(CC(=O)NCc1ccc(Cl)cc1)C(=O)CSc1ccccc1`, the B-score was -5.83 (active).
For `OC1CN=C2Sc3ccccc3N2C1` (configuration not stated), the B-score was -5.4 (active).
With `Cc1c(C(=O)OC(C)C)sc(NC(=O)c2cccnc2)c1C#N` the B-score was -5.25 (active).
`COC(=O)c1ccccc1NC(=O)Cn1nc(C(F)(F)F)c2c1CCC2` was tested, and the B-score was -5.17 (active).
For `Cc1sc2ncnc(N3CCC(C(=O)NNC(=O)c4ccc(F)cc4)CC3)c2c1C`, the B-score was “inactive”.
`CC(C)(C)NC(=O)NC(=O)CN1CCC(Cc2ccccc2)CC1` was tested, and the B-score was -7.19 (active).
In the case of `NC(=O)NCCCC(=O)O`, the B-score is reported as “inactive”.
`Cc1c(NC(=O)C(C)OC(=O)c2c3c(nc4ccccc24)CCC(C)C3)c(=O)n(-c2ccccc2)n1C` (configuration not stated) was tested, and the B-score was “inactive”.
In the case of `CCOc1ccc(NS(=O)(=O)c2ccc(C(=O)NC3CCN(Cc4ccccc4)CC3)cc2)cc1`, the B-score is reported as “inactive”.
In the case of `CC(Oc1cccc(Cl)c1)C(=O)Nc1ccc(S(=O)(=O)Nc2ncccn2)cc1` (configuration not stated), the B-score is reported as “inactive”.
In the case of `CCC(=O)Nc1nnc(S(=O)(=O)N2CCCc3ccccc32)s1`, the B-score is reported as “inactive”.
In the case of `O=C(Nc1cc(-c2ccccc2)nn1-c1ccccc1F)c1ccc([N+](=O)[O-])cc1`, the B-score is reported as “inactive”.
In the case of `COc1cc(OC)cc(C(=O)Nc2ccc(S(=O)(=O)Nc3cc(C)on3)cc2)c1`, the B-score is reported as “inactive”.
In the case of `CCc1ccc(NC(=O)CN2C(=O)COc3ccc(S(=O)(=O)N4CCCC4)cc32)cc1`, the B-score is reported as “inactive”.
For `CCCCCC(=O)N1CCN(S(=O)(=O)c2ccc3c(c2)OCCCO3)CC1`, the B-score was “inactive”.
`N=c1n(Cc2ccc(Cl)cc2)c2ccccc2n1CC(O)c1ccco1` (configuration not stated) was tested, and the B-score was -5.25 (active).
With `O=C(CSC1=NS(=O)(=O)c2cc(F)ccc2N1)Nc1ccccc1F` the B-score was “inactive”.
`O=C(Nc1ccc2nc3n(c(=O)c2c1)CCCC3)c1ccc(Cl)nc1` was tested, and the B-score was “inactive”.
With `CC1CC(C)(C)CC2(C1)NC(=O)N(CC(=O)Nc1nccs1)C2=O` (configuration not stated) the B-score was “inactive”.
In the case of `CC(=O)N1CCN(C(=O)c2cc(-c3ccc(C)o3)nc3ccccc23)CC1`, the B-score is reported as “inactive”.
For `O=C(NCc1ccc(Cl)cc1)C(=O)NCC1CCCN1S(=O)(=O)c1cccs1` (configuration not stated), the B-score was “inactive”.
`Cc1ccc(-c2cc(=O)[nH]c(NCc3ccccc3)n2)cc1` was tested, and the B-score was “inactive”.
With `COc1ccc(S(=O)(=O)N2CCOC2CNC(=O)C(=O)NCc2ccncc2)cc1C` (configuration not stated) the B-score was “inactive”.
With `CCOC(=O)C1(CCOC)CCN(Cc2cc3ccccc3s2)CC1` the B-score was “inactive”.
In the case of `Cc1[nH]c2ccccc2c1C(=O)CN1CC(C)CC(C)C1` (configuration not stated), the B-score is reported as “inactive”.
In the case of `CCn1c(=O)cc(O)c2ccccc21`, the B-score is reported as “inactive”.
With `COc1ccc2c(c1)[C@H]1[C@H](CO2)[C@H](c2ccccc2)[C@]2(C)C(=O)Nc3cc(F)c(F)cc3C(=O)N12` the B-score was “inactive”.
`COC(=O)C1=C(C)N(C)C(C)=C(C(=O)OC)C1c1cccc(Br)c1` was tested, and the B-score was “inactive”.
`CCCNC(=O)c1ccc(N2CCC3(CC2)CC(c2cccc(Br)c2)=NO3)c(NC(=O)c2ccco2)c1` was tested, and the B-score was “inactive”.
`Cn1c2ccccc2c(=O)c2c(O)cccc21` was tested, and the B-score was -5.96 (active).
With `COC(=O)c1cc2occc2n1Cc1nc(-c2ccccc2C)oc1C` the B-score was “inactive”.
In the case of `COc1nc(OC)nc(N(C)CCO)n1`, the B-score is reported as -12.4 (active).
With `Cc1oc2cc([N+](=O)[O-])c(O)c([N+](=O)[O-])c2c1C(=O)c1ccc(Br)cc1` the B-score was -6.57 (active).
`CCCCCCc1cc2cc(-c3nnc(-c4ccccc4)o3)c(=O)oc2cc1O` was tested, and the B-score was “inactive”.
`CCN(C(=O)CSc1ncn[nH]1)c1cccc2ccccc12` was tested, and the B-score was “inactive”.
For `CC1CCN(c2ccc(-c3ccc(NC(=O)c4ccco4)cc3)nn2)CC1`, the B-score was “inactive”.
With `O=C(CN1C(=O)CSc2ncccc21)N1CCOCC1` the B-score was “inactive”.
`CN1CCN(CCCNC(=O)c2ccc(/C=C3\Oc4ccccc4N(Cc4ccc(Cl)cc4)C3=O)cc2)CC1` was tested, and the B-score was -7.25 (active).
With `COc1cc(/C=N/NC(=O)c2cc(-c3ccccc3C)nc3ccccc23)cc(OC)c1O` the B-score was “inactive”.
`COc1ccc(NC(=O)c2sc(N3CCOCC3)nc2-c2ccccc2)c(OC)c1` was tested, and the B-score was “inactive”.
With `CC(=O)c1ccc(NC(=O)C2CCCN2S(=O)(=O)c2cccs2)cc1` (configuration not stated) the B-score was “inactive”.
For `CCC1(c2ccccc2)NC(=O)N(CC(=O)c2ccc3c(c2)OCO3)C1=O` (configuration not stated), the B-score was “inactive”.
For `O=C1[C@H]2[C@@H](c3ccc(Cl)cc3)N3C(=O)N(c4cccc(F)c4)C(=O)[C@@]3(Cc3ccccc3)[C@H]2C(=O)N1C1CCCCC1`, the B-score was “inactive”.
In the case of `CN(C)CCn1c2c(c(SCC(=O)NCc3ccccc3)nc1=O)CCC2`, the B-score is reported as “inactive”.
`O=C(O)CC1=C(Nc2ccccc2)C(=O)N(c2ccccc2)C1c1ccc(Cl)cc1` (configuration not stated) was tested, and the B-score was -9.58 (active).
`COc1cc(C(=O)NCC(=O)N2CC=C(c3ccccc3)CC2)cc(OC)c1OC` was tested, and the B-score was “inactive”.
For `CCOC(=O)/C(C#N)=C/c1ccc(N2CCCCC2)cc1`, the B-score was “inactive”.
`CCOC(=O)C1(CCOc2ccccc2)CCN(Cc2cc(OC)cc(OC)c2)CC1` was tested, and the B-score was “inactive”.
With `Cc1cc(C)c(S(=O)(=O)N2CCCC2CNC(=O)c2ccc3c(c2)OCO3)c(C)c1` (configuration not stated) the B-score was “inactive”.
For `Cn1cccc1C(=O)NNC(=O)COc1ccc(Br)cc1`, the B-score was “inactive”.
With `Cc1ccc(C)c(C(=O)N2CCC(n3nccc3NC(=O)C3CC3)CC2)c1` the B-score was “inactive”.
`CCOc1cc(N2CCOCC2)c(OCC)cc1NC(=O)COc1cccc(Cl)c1` was tested, and the B-score was “inactive”.
For `O=C(NCCCc1ccccc1)C(=O)NCC1OCCN1S(=O)(=O)c1ccccc1` (configuration not stated), the B-score was “inactive”.
For `COc1ccc(C(=O)N(Cc2ccccc2)c2ccc(C)cc2)cc1S(=O)(=O)N1CCOCC1`, the B-score was “inactive”.
In the case of `CN(/N=C/c1ccccc1)C(=S)c1ccccc1`, the B-score is reported as “inactive”.
With `COc1ccc(N2C(=O)CNC2=S)cc1` the B-score was -7.99 (active).
In the case of `O=[N+]([O-])c1cc(Cl)cc(/C=N/NC(=S)Nc2cc(S(=O)(=O)N3CCOCC3)ccc2Cl)c1O`, the B-score is reported as -11.3 (active).
In the case of `CCOc1ccc(S(=O)(=O)N2CCN(C(=S)NCC3CCCO3)CC2)cc1` (configuration not stated), the B-score is reported as “inactive”.
In the case of `COc1ccc(C(=O)NCC2CCCN2S(=O)(=O)c2cccs2)cc1OC` (configuration not stated), the B-score is reported as “inactive”.
`COc1ccc(/C=C2\SC(=O)N(CCC(=O)NCCCn3ccnc3)C2=O)cc1` was tested, and the B-score was “inactive”.
`COc1ccc(Cl)cc1NC(=O)CN(C)C(=O)CNC(=O)C12CC3CC(CC(C3)C1)C2` was tested, and the B-score was “inactive”.
`COc1cc(C(=O)N2CCN(C/C=C/c3ccccc3)CC2)cc(OC)c1C` was tested, and the B-score was “inactive”.
With `COc1ccc(Cl)cc1NC(=O)CN(C)C(=O)c1cc(-c2cccs2)nn1-c1ccccc1` the B-score was “inactive”.
For `COc1ccc(Cl)cc1CSc1ncn[nH]1`, the B-score was “inactive”.
In the case of `COc1ccc(NS(=O)(=O)c2ccc(C)c(C(=O)NCC(c3cccs3)N3CCOCC3)c2)cc1` (configuration not stated), the B-score is reported as “inactive”.
`CN(c1cccc(NC(=O)c2ccc(CN3CCc4ccccc4C3)cc2)c1)S(C)(=O)=O` was tested, and the B-score was “inactive”.
In the case of `C/C(CCc1ccccc1)=N\NC(=O)c1ccc(CN2CCOCC2)cc1`, the B-score is reported as “inactive”.
With `CCCn1c(C)cc(-c2csc(NC(=O)CCc3nc4ccccc4c(=O)[nH]3)n2)c1C` the B-score was “inactive”.
For `CC(=O)CC(CC(=O)NC1CCCCC1)c1ccccc1` (configuration not stated), the B-score was “inactive”.
`O=C(Nc1ccccc1-c1nc2ccccc2[nH]c1=O)c1cccs1` was tested, and the B-score was “inactive”.
In the case of `O=c1c(Cl)c(NC2CC2)cnn1-c1ccccc1`, the B-score is reported as “inactive”.
`COc1ccccc1CNC(=O)CCn1c(=O)sc2ccccc21` was tested, and the B-score was “inactive”.
With `O=C(CCCN1C(=O)/C(=C\c2ccccc2)SC1=S)Nc1ccccc1O` the B-score was “inactive”.
